# For some of these results: Measured potencies and affinities stand elsewhere.
# Legend:
# [1] = target: T1, Methionyl-tRNA synthetase, putative (Leishmania donovani (strain BPK282A1)) (UniProt E9BF75); experiment: Leishmania donovani Methionine tRNA synthetase (LdMetRS):v7. Dose response assay; type: functional; set-up: conc 80 nM, time 150 minutes
# T1 sequence (whole entry): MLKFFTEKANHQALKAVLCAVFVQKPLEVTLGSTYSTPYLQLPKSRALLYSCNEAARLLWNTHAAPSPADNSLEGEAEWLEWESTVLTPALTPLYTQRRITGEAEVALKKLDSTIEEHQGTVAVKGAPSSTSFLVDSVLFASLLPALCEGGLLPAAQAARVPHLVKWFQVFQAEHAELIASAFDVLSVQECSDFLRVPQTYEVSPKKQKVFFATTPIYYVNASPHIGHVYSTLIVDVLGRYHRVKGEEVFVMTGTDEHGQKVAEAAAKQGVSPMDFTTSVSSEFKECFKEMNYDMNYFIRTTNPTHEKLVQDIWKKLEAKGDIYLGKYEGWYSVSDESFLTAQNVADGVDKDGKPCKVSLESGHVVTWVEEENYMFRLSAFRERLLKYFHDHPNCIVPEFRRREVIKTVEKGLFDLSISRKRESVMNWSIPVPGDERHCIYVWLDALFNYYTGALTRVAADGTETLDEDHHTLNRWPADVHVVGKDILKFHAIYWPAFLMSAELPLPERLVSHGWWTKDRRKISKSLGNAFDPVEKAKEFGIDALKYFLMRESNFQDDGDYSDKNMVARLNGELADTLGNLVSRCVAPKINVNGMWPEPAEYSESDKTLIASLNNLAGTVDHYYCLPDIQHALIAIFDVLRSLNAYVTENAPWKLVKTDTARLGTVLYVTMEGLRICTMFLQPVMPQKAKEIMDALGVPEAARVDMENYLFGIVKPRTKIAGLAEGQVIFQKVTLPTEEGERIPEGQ
# [2] = target: Protein translocase subunit SecA (Escherichia coli (strain K12)) (UniProt P10408); experiment: Assay to Identify E. coli SecA ATPase Inhibitors; type: functional; set-up: scale not given: direction of the effect not stated beside the values; settings: 30 µM
# Chain of Protein translocase subunit SecA (Escherichia coli (strain K12)) (P10408 whole entry): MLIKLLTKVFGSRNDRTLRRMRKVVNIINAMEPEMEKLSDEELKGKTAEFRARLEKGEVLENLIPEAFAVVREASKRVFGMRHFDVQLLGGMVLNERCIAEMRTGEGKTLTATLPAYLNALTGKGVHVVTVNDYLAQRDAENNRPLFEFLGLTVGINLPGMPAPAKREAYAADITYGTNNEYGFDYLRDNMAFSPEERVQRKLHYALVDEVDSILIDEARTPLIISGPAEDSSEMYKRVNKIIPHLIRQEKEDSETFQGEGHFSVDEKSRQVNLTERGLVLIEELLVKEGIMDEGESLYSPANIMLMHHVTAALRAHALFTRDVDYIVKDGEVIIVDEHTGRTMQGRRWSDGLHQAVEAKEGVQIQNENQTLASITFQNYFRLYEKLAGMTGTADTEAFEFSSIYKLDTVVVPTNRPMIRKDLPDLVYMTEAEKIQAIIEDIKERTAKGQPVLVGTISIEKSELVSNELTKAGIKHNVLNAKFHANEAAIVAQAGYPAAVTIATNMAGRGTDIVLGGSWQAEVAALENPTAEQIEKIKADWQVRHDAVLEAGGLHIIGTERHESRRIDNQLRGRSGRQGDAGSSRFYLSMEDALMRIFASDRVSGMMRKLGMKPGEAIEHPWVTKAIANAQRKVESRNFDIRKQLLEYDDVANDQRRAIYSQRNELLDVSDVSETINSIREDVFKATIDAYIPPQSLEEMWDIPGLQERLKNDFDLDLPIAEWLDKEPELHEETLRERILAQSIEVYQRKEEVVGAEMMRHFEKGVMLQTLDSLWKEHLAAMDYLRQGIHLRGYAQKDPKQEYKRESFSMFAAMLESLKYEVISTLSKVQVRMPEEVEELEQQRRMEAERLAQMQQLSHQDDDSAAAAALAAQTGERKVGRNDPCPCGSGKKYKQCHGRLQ
# [3] = target: T2, Ubiquitin-activating enzyme e1, putative (Leishmania donovani (strain BPK282A1)) (UniProt E9BSI1); experiment: Leishmania donovani Ubiquitin Activating Enzyme (LdE1); type: functional; set-up: scale not given: direction of the effect not stated beside the values; settings: 30 µM
# T2 sequence (whole entry): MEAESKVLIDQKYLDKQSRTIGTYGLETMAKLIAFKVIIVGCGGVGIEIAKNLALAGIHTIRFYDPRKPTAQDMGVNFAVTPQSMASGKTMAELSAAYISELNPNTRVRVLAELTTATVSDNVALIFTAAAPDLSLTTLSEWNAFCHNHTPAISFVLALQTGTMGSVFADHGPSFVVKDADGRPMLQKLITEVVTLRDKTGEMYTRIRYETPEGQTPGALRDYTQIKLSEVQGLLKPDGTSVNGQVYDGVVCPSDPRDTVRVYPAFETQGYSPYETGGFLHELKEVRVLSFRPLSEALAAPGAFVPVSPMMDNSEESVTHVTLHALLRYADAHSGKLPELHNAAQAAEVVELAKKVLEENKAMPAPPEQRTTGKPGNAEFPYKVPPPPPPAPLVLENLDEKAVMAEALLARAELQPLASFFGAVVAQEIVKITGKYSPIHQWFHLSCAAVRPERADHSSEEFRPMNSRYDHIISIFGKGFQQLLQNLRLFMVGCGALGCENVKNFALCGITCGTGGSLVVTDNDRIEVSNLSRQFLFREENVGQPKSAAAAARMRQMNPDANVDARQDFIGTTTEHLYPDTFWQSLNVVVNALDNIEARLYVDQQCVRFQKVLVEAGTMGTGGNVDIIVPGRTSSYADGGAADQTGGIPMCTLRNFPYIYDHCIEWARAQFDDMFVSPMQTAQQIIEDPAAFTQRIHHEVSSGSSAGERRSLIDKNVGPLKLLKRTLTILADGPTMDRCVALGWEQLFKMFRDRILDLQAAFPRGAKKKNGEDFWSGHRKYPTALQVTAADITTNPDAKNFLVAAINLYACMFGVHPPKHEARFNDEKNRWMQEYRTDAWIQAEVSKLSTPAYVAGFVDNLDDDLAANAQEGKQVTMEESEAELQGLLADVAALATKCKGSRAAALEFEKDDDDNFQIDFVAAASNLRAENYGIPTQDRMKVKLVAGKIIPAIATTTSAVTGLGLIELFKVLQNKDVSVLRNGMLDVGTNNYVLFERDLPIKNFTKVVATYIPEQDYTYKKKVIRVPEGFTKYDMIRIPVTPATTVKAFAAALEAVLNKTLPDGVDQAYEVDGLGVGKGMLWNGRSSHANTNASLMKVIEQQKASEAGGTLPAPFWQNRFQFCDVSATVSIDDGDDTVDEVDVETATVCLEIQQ
# [4] = target: AMP-activated protein kinase, AMPK (Homo sapiens) (UniProt P54646+O43741+P54619+Q9UGJ0+Q9Y478+Q13131+Q9UGI9); experiment: AMP-dependent Kinase enzyme assay. An in vitro enzyme assay that detects ADP turnover that is directly proportional to AMPK activity. This uses naive AMPK that is activated during the assay with MK-8722; type: functional; set-up: scale not given: direction of the effect not stated beside the values; settings: 30 µM
# [5] = target: Sialic acid-binding Ig-like lectin 9 (Homo sapiens) (UniProt Q9Y336); experiment: Hs-Siglec9 ALPHAscreen SOP 20170721; set-up: scale not given: direction of the effect not stated beside the values; settings: 10 µM
# Chain of Sialic acid-binding Ig-like lectin 9 (Homo sapiens) (Q9Y336 whole entry): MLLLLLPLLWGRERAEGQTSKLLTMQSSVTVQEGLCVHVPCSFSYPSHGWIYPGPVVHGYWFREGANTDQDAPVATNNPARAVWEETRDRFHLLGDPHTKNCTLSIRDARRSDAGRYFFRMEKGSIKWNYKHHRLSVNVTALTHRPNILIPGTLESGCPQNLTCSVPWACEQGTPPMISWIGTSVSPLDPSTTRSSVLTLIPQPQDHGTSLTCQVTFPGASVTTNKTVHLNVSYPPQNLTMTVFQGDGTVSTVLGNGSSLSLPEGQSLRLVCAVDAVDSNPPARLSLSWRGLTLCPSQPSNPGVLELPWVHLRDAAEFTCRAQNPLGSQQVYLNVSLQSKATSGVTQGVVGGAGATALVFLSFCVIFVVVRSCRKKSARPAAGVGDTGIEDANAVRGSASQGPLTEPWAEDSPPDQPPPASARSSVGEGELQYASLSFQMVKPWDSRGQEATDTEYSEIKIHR
# Trypanosoma cruzi = experiment: Trypanosoma cruzi phosphomannomutase and mannose-1-phosphate guanylyltransferase assay; type: functional; set-up: scale not given: direction of the effect not stated beside the values; settings: 10 µM
# [6] = target: T3, Arginase-2, mitochondrial (Homo sapiens) (UniProt P78540); experiment: in vitro enzyme assay to detect the production of urea directly proportional to the activity of Arginase II; type: functional; set-up: scale not given: in the data most compounds retested in dose-response had high values; settings: 33.3 µM
# T3 sequence (whole entry): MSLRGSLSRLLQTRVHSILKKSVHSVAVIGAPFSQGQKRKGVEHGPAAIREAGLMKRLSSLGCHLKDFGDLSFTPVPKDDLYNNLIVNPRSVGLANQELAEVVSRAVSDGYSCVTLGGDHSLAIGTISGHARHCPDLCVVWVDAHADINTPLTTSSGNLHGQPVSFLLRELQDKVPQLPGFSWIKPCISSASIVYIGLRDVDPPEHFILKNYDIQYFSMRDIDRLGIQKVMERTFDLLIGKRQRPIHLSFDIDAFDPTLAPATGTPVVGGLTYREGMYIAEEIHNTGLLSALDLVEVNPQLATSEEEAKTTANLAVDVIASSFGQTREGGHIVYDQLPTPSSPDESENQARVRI
# [7] = target: T4, Proteasome subunit beta (Trypanosoma cruzi) (UniProt O96673); experiment: Trypanosoma cruzi proteasome chymotrypsin-like activity (TcProtChymo) assay.; type: functional; set-up: scale not given: in the data most compounds retested in dose-response had high values; settings: 9.37 µM
# T4 sequence (whole entry): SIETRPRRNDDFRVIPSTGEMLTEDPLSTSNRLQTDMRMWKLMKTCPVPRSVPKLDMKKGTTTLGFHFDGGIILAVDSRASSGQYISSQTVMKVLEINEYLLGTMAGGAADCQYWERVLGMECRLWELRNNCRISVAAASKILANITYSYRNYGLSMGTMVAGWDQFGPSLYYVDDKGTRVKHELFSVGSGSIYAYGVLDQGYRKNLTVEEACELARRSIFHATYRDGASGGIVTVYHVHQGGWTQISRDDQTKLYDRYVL
# Homo sapiens = species on record: Homo sapiens; experiment: To identify inhibition of the IFN signalling (Jak-Stat) pathway via expression of an eGFP reporter gene under the control of an IFN-stimulated response element (ISRE) containing MxA promoter.; type: functional; set-up: scale not given: direction of the effect not stated beside the values; settings: 30 µM
# [8] = target: T5, Tyrosyl-tRNA synthetase, putative (Trypanosoma cruzi (strain CL Brener)) (UniProt Q4DSP6); experiment: Trypanosoma cruzi tyrosyl tRNA synthetase (TcYRS) _High Tyrosine SOP; type: functional; set-up: scale not given: in the data most compounds retested in dose-response had high values; settings: 30 µM
# T5 sequence (whole entry): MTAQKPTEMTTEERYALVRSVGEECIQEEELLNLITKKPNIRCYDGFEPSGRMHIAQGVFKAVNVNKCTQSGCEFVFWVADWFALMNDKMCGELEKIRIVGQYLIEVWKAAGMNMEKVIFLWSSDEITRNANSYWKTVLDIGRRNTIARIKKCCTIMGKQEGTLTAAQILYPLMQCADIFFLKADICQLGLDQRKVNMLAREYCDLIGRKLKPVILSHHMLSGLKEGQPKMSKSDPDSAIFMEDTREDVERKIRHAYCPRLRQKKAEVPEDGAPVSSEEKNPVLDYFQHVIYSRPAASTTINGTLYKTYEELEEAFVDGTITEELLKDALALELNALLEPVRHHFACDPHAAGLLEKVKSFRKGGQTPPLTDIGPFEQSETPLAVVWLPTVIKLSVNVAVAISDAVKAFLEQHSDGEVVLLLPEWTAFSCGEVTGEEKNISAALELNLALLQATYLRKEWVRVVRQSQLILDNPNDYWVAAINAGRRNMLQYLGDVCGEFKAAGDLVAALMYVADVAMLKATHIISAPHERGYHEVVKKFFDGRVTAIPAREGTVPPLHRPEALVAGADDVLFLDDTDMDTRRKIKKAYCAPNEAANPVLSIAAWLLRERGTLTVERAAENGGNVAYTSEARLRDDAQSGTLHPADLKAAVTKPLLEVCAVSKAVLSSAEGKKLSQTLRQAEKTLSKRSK
# [9] = target: T5, Tyrosyl-tRNA synthetase, putative (Trypanosoma cruzi (strain CL Brener)); experiment: Trypanosoma cruzi tyrosyl tRNA synthetase (TcYRS) SOP; type: functional; set-up: scale not given: direction of the effect not stated beside the values; settings: 30 µM
# [10] = target: Chromo domain-containing protein 1 (Saccharomyces cerevisiae (strain ATCC 204508 / S288c) (Baker's yeast)) (UniProt P32657); experiment: ScCHD-1 Enzyme Inhibition Assay; type: functional; set-up: scale not given: in the data most compounds retested in dose-response had high values; settings: 30 µM
# Chain of Chromo domain-containing protein 1 (Saccharomyces cerevisiae (strain ATCC 204508 / S288c) (Baker's yeast)) (P32657 whole entry, the tested form may be a part): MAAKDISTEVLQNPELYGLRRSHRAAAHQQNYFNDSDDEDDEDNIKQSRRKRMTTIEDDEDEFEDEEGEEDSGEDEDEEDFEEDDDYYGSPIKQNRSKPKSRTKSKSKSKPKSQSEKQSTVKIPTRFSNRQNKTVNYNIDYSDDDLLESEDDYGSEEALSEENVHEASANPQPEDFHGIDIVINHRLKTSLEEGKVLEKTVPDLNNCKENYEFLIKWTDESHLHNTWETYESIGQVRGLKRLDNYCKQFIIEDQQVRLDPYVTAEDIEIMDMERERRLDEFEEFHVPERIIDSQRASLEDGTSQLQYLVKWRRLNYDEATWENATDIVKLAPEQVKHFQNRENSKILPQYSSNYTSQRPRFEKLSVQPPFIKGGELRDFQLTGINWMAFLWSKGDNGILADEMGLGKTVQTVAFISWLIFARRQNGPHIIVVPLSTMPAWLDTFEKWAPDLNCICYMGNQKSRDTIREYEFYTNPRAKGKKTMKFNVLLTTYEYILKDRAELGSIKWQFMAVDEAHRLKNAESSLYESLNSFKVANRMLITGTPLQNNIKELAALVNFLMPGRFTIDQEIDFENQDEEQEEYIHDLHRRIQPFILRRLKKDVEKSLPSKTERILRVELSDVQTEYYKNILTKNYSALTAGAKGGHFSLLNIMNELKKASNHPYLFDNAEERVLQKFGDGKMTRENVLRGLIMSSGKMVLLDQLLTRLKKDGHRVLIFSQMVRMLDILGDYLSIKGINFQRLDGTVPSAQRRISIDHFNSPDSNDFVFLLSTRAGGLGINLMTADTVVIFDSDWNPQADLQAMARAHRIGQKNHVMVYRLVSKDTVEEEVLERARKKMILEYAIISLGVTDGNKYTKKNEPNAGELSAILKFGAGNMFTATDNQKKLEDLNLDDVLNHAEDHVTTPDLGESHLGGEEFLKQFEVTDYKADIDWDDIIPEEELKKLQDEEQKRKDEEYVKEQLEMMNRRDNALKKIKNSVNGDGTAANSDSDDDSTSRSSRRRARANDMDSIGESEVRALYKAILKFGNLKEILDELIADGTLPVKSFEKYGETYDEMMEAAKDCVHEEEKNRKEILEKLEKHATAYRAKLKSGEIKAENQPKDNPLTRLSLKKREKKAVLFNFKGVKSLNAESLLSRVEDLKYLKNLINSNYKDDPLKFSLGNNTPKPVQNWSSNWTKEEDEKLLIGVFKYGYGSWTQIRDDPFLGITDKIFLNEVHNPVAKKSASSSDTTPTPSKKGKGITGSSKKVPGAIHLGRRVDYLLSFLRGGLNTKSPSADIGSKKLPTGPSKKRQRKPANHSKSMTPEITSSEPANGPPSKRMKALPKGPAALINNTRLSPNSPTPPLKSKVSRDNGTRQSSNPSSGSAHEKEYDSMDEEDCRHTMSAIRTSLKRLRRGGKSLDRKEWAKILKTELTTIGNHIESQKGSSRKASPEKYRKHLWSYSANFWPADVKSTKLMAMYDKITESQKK
smiles,measurement,setting,value
O=C(CC1=CCCCC1)NCCc1csc(N2CCCC2)n1,PXC50,"[1]; BOTTOM 3.701535951, HILLSLOPE 1.30756587, MAX_EFFECT 71.01449275, TOP 100.0",4.26
same,PXC50,"[1]; BOTTOM -1.141810122, HILLSLOPE 1.921557011, MAX_EFFECT 84.15841584, TOP 100.0",4.32
same,PXC50,[1]; MAX_EFFECT 3.162055336,< 4
same,PXC50,[1]; MAX_EFFECT 8.571428571,< 4
same,PXC50,[1]; MAX_EFFECT 50.53763441,< 4
same,Percent Effect,[2],-6.52%
same,Percent Effect,[3],-5.33%
same,Percent Effect,[4],-0.418%
same,Percent Effect,[5],8.91%
same,Percent Effect,Trypanosoma cruzi,15.9%
same,Percent Effect,[6],-1.56%
same,Percent Effect,[7],25.3%
same,Percent Effect,Homo sapiens,-20.2%
same,Percent Effect,[8],23.5%
same,Percent Effect,[9],8.64%
same,Percent Effect,[10],33%
O=C(c1cc(=O)n(-c2ccccc2)[nH]1)N1CCCC(c2ccn[nH]2)C1 (stereo unspecified),PXC50,"[1]; BOTTOM 0.320076031, HILLSLOPE 1.262872317, MAX_EFFECT 68.45753899, TOP 100.0",4.26
same,PXC50,"[1]; BOTTOM -1.400745031, HILLSLOPE 1.149427593, MAX_EFFECT 63.75838926, TOP 91.13261067",4.31
same,PXC50,"[1]; BOTTOM -5.915072335, HILLSLOPE 1.793815397, MAX_EFFECT 65.97222222, TOP 99.62132459",4.18
same,Percent Effect,[4],-16.1%
CC(C)c1nc2c(n1C)CCN(Cc1nc(-c3cccnc3)no1)C2,PXC50,"[1]; BOTTOM 2.671185226, HILLSLOPE 0.615272847, MAX_EFFECT 58.33333333, TOP 100.0",4.04
same,PXC50,[1]; MAX_EFFECT 45.45454545,< 4
same,PXC50,[1]; MAX_EFFECT 45.58058925,< 4
same,PXC50,[1]; MAX_EFFECT 47.65100671,< 4
same,PXC50,[1]; MAX_EFFECT 48.17658349,< 4
CC1CCN(c2ccc(C(=O)N3CCCC3c3ccc[nH]3)cn2)CC1 (stereo unspecified),PXC50,"[1]; BOTTOM 1.515439463, HILLSLOPE 1.666598775, MAX_EFFECT 83.87715931, TOP 100.0",4.46
same,PXC50,"[1]; BOTTOM -1.123012713, HILLSLOPE 2.407877124, MAX_EFFECT 92.83154122, TOP 98.62534766",4.49
same,PXC50,"[1]; BOTTOM -1.142129641, HILLSLOPE 1.640897748, MAX_EFFECT 81.18022329, TOP 100.0",4.4
same,PXC50,"[1]; BOTTOM -13.95110743, HILLSLOPE 2.091757253, MAX_EFFECT 73.91304348, TOP 74.65708324",4.71
same,PXC50,"[1]; BOTTOM -19.81350398, HILLSLOPE 1.3052719, MAX_EFFECT 84.15841584, TOP 92.57854766",4.84
same,Percent Effect,[4],-6.21%

# Reference: ChEMBL document CHEMBL3988442, “University of Dundee, Small-Polar-MMV Screening Library” (2021)
